Compound activity (PubChem BioAssay)
CYP2C9 activ: increases human cytochrome P450 2C9 activity; P11712; recombinant CYP2C9, luciferin-H conversion, luminescence; hits give high values; factor 1 = untreated enzyme, 0 = blocked; activation factor at 5 µM; 96,000 tested, 1.4% active; AID 1024;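 active = activation factor of 2 or more for CYP2C9 at a 5 µM dose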
Target sequence (P11712 whole entry, looked up): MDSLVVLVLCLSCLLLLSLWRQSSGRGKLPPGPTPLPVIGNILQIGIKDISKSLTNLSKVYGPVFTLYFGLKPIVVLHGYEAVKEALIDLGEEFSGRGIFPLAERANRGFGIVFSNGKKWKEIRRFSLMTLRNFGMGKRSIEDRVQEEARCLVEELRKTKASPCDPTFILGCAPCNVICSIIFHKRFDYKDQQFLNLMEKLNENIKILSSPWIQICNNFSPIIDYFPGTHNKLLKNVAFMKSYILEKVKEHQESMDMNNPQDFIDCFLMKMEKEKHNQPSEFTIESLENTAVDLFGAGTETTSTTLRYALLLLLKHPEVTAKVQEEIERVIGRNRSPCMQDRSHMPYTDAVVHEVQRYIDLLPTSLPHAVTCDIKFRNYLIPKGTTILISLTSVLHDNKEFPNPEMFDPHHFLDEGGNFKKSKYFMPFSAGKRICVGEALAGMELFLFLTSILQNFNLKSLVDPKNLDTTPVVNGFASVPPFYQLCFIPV
CYP2C19 inh: inhibitors of human CYP2C19 | CYP2C19 Supersomes, luciferin-H EGE luminescence, 30 min | AID 778 | inhibition, % at 5 µM | P33261 | 96,000 tested, 21% active;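 active = CYP2C19 inhibition above a set limit at 5 µM in the primary screen, cut at about 50% in these data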
CYP2C19 act: activators of human cytochrome P450 2C19; P33261; recombinant CYP2C19, luciferin-H EGE luminescence; hits give high values; 0 = fully inhibited enzyme, 1 = untreated enzyme; activation factor at 5 µM; 96,000 tested, under 10 active;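 active = activation factor of at least 2 at 5 µM in the primary screen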
CYP2C9 inh: human CYP2C9 inhibition. 96,000 tested, 20% active. inhibition, % at 5 µM. P11712. CYP2C9 Supersomes, luciferin-H conversion, luminescence;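 active = blocking of liver enzyme CYP2C9 beyond about 50% at 5 µM, limit read from the data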
sEH inhibitor: soluble epoxide hydrolase (human) inhibition. P34913. recombinant human sEH enzymatic activity assay. inhibition, % at 2 µM. 91,000 tested, 0.34% active. AID 707; in the data active = inhibition above about 80%
sEH activator: increases human soluble epoxide hydrolase activity | P34913 | purified human sEH enzymatic activity, activator screen | activation, % at 2 µM | 91,000 tested, 0.04% active; in the data active = activation above about 37%
Each line names hits and unclear results; the compound was inactive in the other large screens. Shown are actives, neighbours in structure and some others; about 27% of the full set was active somewhere.

COc1cc(=O)[nH]c(=O)n1CC(=O)c1ccccc1	none (no result: CYP2C9 activ, CYP2C19 inh, CYP2C19 act, CYP2C9 inh)
O=C(O)CN1C(=O)Nc2ccc(Br)cc2C1c1ccccc1 (stereo unspecified)	none (no result: sEH inhibitor, sEH activator)
CCOc1ccccc1NC(=O)CC1NCCNC1=O (stereo unspecified)	none (no result: sEH inhibitor, sEH activator)
COCCOC(=O)C1=C(C)NC2=C(C(=O)CC(C)(C)C2)C1c1ccc(N(C)C)cc1 (stereo unspecified)	none (no result: sEH inhibitor, sEH activator)
COc1ccccc1NCCC(=O)OCC(=O)NCc1ccco1	none
COc1ccc(C(CNC(=O)CCOc2ccccc2)N(C)C)cc1 (stereo unspecified)	CYP2C19 inh 55
Cc1ccc(NC(=O)CSc2ncn(-c3ccccc3)n2)cc1C	none (no result: CYP2C9 activ, CYP2C19 inh, CYP2C19 act, CYP2C9 inh)
C=CCn1c(CSc2nc3ccccc3s2)nnc1SCC(=O)NCc1ccccc1	CYP2C9 inh 50
O=S(=O)(Nc1ncnc2sc3c(c12)CCC3)c1ccc2ccccc2c1	CYP2C9 inh 79
Cc1cc(C)c(S(=O)(=O)N(CC(=O)O)CC(=O)O)c(C)c1	none
O=C(NC1CCCCC1)N1CCN(C(c2ccccc2)c2ccccc2)CC1	none
CC(C)(C)C(=O)/C=C/Nc1ccccc1O	none
O=C(Nn1cnnc1)C(Sc1ccccc1)c1ccccc1 (stereo unspecified)	CYP2C19 inh 61, CYP2C9 inh 74 (no result: sEH inhibitor, sEH activator)
O=C(O)C1CC(=O)N(c2ccc(OCc3ccccc3)cc2)C1 (stereo unspecified)	none
Cc1cccc(N2CCN(S(=O)(=O)c3ccc(S(=O)(=O)N4CCCC4)cc3)CC2)c1C	none
O=c1c2ccccc2oc2nc(-c3ccco3)n(Cc3ccccc3)c(=O)c12	none
Cc1nn(C)c(C)c1S(=O)(=O)N1CCCC(C(=O)NCCc2ccc(Cl)cc2)C1 (stereo unspecified)	none (no result: sEH inhibitor, sEH activator)
Cc1nc2ccc3nc(NC(=O)C4COc5ccccc5O4)sc3c2s1 (stereo unspecified)	CYP2C9 inh 67.7 (no result: sEH inhibitor, sEH activator)
CC(=O)Nc1cccc(C(=O)OC(C(=O)c2ccc(C)c(C)c2)c2ccccc2)c1 (stereo unspecified)	none
COc1ccccc1C(=O)Nc1ncc2c(n1)CC(c1ccco1)CC2=O (stereo unspecified)	CYP2C19 inh 56
O=C(N/C=N/OCc1ccc(Cl)cc1Cl)NOCc1c(Cl)cccc1Cl	none
Cc1cc(O)cc(=O)n1Cc1ccco1	none
CCS(=O)CCSC(=N)N (stereo unspecified)	none
CCOc1ccc(N(CC(=O)NC(C)(C)C)C(=O)c2ccco2)cc1	CYP2C9 inh 90
COc1ccc(NCc2ccc3c(c2)OCO3)cc1Cl	CYP2C19 inh 98, CYP2C9 inh 86
Cc1sc2nc(-c3cccs3)nc(N3CCCN(C)CC3)c2c1C	none (no result: sEH inhibitor, sEH activator)
COc1ccccc1OC(C)C(=O)Nc1nc(-c2ccc(S(=O)(=O)N3CCOCC3)cc2)cs1 (stereo unspecified)	CYP2C9 inh 93
Cc1onc(-c2ccccc2)c1C(=O)Nc1ccccc1N1CCOCC1	CYP2C19 inh 99, CYP2C9 inh 81 (no result: sEH inhibitor, sEH activator)
Cc1ccc(NC(=O)CN(C)CC(=O)Nc2c(C)cccc2C)c(Br)c1	none (no result: sEH inhibitor, sEH activator)
CC(=O)OCC1OC(n2ccc3ccccc32)C(OC(C)=O)C(OC(C)=O)C1OC(C)=O (stereo unspecified)	none
COc1ccc(NC(=O)c2ccc3c(c2)OCO3)cc1Cl	none
O=C(NCC(=O)N(CCc1ccccc1)C(C(=O)NC1CCCCC1)c1ccncc1)c1ccco1 (stereo unspecified)	CYP2C19 inh 81.8, CYP2C9 inh 91.8
COCc1cc(C)nc2sc(C(=O)OC(C)C)c(N)c12	CYP2C19 inh 84.8, CYP2C9 inh 71.7
CCOCCCN(C(=O)CNC(=O)c1ccco1)C(C(=O)NC1CCCC1)c1ccccc1C (stereo unspecified)	none (no result: sEH inhibitor, sEH activator)
COc1ccc(S(=O)(=O)Nc2cc3c4c(oc3c3ccccc23)CCCC4=O)cc1	CYP2C9 inh 82.5
Cn1c(SCC(=O)N(Cc2ccccc2)C(C)(C)C)nc2ccccc21	CYP2C19 inh 50
CC(CNC(=O)CC(C)(C)C)NC(=O)CC(C)(C)C (stereo unspecified)	none (no result: CYP2C9 activ, CYP2C19 inh, CYP2C19 act, CYP2C9 inh)
Cc1cc(C)c2c(=O)[nH]c(SCC(=O)NCc3ccccc3)nc2n1	none
O=C(CN(c1ccccc1)S(=O)(=O)c1ccccc1[N+](=O)[O-])NN=C1CCCCCCC1	CYP2C19 inh 64.3
Cc1cc(/C=N\NC(=O)CC(=O)NC2CCCCC2)c(C)n1-c1ccc(Cl)c(Cl)c1	none
Cc1ccc(C2C3=C(CC(C)(C)CC3=O)Nc3onc(C)c32)cc1 (stereo unspecified)	CYP2C19 inh 99, CYP2C9 inh 56
O=S(=O)(NCc1ccc(F)cc1)c1cccc(S(=O)(=O)N2CCOCC2)c1	none
O=C(CNC(=O)c1ccc(Cl)cc1Cl)OCC(=O)c1ccc2c(c1)OCCO2	none
COc1ccc2cnn(CCOc3ccccc3)c(=O)c2c1OC	none
Cc1ccc(-c2ccc(=O)n(CCC(=O)NCc3ccccn3)n2)cc1	none
N#CC1=C(SCc2ccccc2)NC(=O)CC1c1ccco1 (stereo unspecified)	CYP2C9 inh 71
COc1ccc(OC)c(S(=O)(=O)N2CCN(C34CC5CC(CC(C5)C3)C4)CC2)c1	none
COC(=O)c1cc(OC)c(OC)cc1NC(=S)N1CCN(Cc2ccccc2)CC1	CYP2C19 inh 100.0
C/C(=N\NC(=O)C(C)Oc1ccc([N+](=O)[O-])cc1)c1ccccn1 (stereo unspecified)	CYP2C19 inh 68.4
CCN(CCNS(=O)(=O)c1ccc2c(c1)oc(=O)n2C)c1ccccc1	CYP2C19 inh 65.4 (no result: sEH inhibitor, sEH activator)
Nc1n[nH]c2c1C1(CCCCC1)Cc1ccccc1-2	CYP2C19 inh 58 (no result: sEH inhibitor, sEH activator)
COC(=O)C1=C(O)/C(=C\c2ccc(CNC(=O)C(=O)Nc3ccc(C)c(C)c3)o2)N=C1C	CYP2C19 inh 50, CYP2C9 inh 80
Cc1noc(C)c1CSCC(=O)NC1=NCCS1	none
COc1ccccc1CCNC(=O)C1CCCO1 (stereo unspecified)	none
Cc1ccc(Cn2ccc(NC(=O)c3cc4nc5c(c(C(F)(F)F)n4n3)CCc3ccccc3-5)n2)cc1	CYP2C9 inh 71
Cc1ccc2[nH]c3c(c2c1)CC/C(=C/c1ccccc1)C3=O	none
Cc1cc(S(=O)(=O)NC2CCCCC2)ccc1OCC(=O)NCc1ccccn1	CYP2C9 inh 54
CC(C)OC(=O)CSc1nnc(-c2cnccn2)n1-c1ccc(Cl)cc1	none
COc1ccc(NC(=O)CCn2cccc2)cc1	CYP2C19 inh 51.3
CC(=O)c1ccc(OCCCC(=O)NCC(c2ccco2)N(C)C)cc1 (stereo unspecified)	CYP2C19 inh 81, CYP2C9 inh 63 (no result: sEH inhibitor, sEH activator)
CC1(C)NC(=O)N(CCCCOc2cccc(C(F)(F)F)c2)C1=O	CYP2C19 inh 85, CYP2C9 inh 61 (no result: sEH inhibitor, sEH activator)
COc1nnc(-c2ccc(N3CCOCC3)c(NC(C)=O)c2)c2ccccc12	none
Nn1c(SC/C=C/c2ccccc2)nnc1-c1ccccn1	CYP2C19 inh 61
CS(=O)(=O)Nc1ccc(C(=O)N2CCN(c3ccccc3)CC2)cc1	none
Cc1ccc(NC(=O)CC(O)(C(F)(F)F)C(F)(F)F)c(Br)c1	CYP2C19 inh 87, CYP2C9 inh 86
CC1CCCC(NC(=O)c2ccc(CNc3c(N4CCCC4)c(=O)c3=O)cc2)C1C (stereo unspecified)	none (no result: sEH inhibitor, sEH activator)
O=C(CNS(=O)(=O)c1ccc2ccccc2c1)OCC(=O)c1ccc(Br)s1	CYP2C9 activ 2.3
Cc1ccccc1-c1coc2cc(O)ccc2c1=O	CYP2C9 activ 2.5
CCN1CCCC1CNC(=O)Cn1cccc1C(=O)c1ccccc1 (stereo unspecified)	none
C=CCn1c(SCc2cc(=O)n3ccsc3n2)nc2sc(C)c(C)c2c1=O	none (no result: sEH inhibitor, sEH activator)
CCOC(=O)c1sc2ncn(CC(=O)NCC3CCCO3)c(=O)c2c1C (stereo unspecified)	none (no result: sEH inhibitor, sEH activator)
CCCCNC(=O)COC(=O)c1ccc(Cl)c(S(N)(=O)=O)c1	none
CN1CC(=O)N(CC(=O)NCc2ccc3c(c2)OCO3)C1=O	none
